Data as given in publication PMC5998130.

Molecular target: Smad nuclear-interacting protein 1 (UniProt Q8TAD8)
Assay: mass-spectrometry hit list; affinity purification or IP with mass spectrometry

Q: “DNA-directed RNA polymerase II subunit RPB1, P24928” was tested. Which “listed as a hit” value did it give?
A: yes
